# Results from PubChem BioAssay (NCATS).
# Inconclusive results are not listed. A call without a number means that no potency is given here. Unmarked numbers belong to inactive results. Activity calls are given as the source filed them. Calls come from the whole dose curve; as a rule, active = well fitted curve in the direction sought with a large enough effect; inconclusive = small, poorly fitted or top-dose-only effect, or another doubt; inactive = no such curve, though single readings can be large; an effect the other way counts as inactive or inconclusive.
# Experiments:
# [1] = P-glycoprotein substrates identified in KB-3-1 adenocarcinoma cell line, qHTS therapeutic library screen (AID 1346986); note: nearly all actives have a fitted effect of over 60% in size;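 note: potency is for cytotoxicity meaning loss of cell viability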
# Procedure, shortened: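 Counter-screen: cherry-picked hits retested in the KB pair and in HEK-293 pcDNA/MDR-19 cells ± tariquidar. Primary screen used 72 h CellTiter-Glo viability in KB-3-1 and KB-8-5-11.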
# [2] = P-glycoprotein substrates identified in KB-8-5-11 adenocarcinoma cell line, qHTS therapeutic library screen (AID 1346987); note: nearly all actives have a fitted effect of over 65% in size; for activity change, negative = cytotoxicity: series mostly up to about 44 µM
# Procedure, shortened: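 KB-8-5-11: colchicine-selected sub-line of KB-3-1 over-expressing P-gp; assay medium lacked colchicine. 72 h drug exposure at 37 degree C, CellTiter-Glo.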
# Potency is the fitted concentration of half-maximal effect.
structure (smiles),measurement,setting,value
Cc1cc(Nc2nc(NC(C)c3ncc(F)cn3)ncc2Cl)n[nH]1 (stereo not drawn),Potency,[1],inactive
CCOc1cc(C)c(Cl)cc1S(=O)(=O)n1cnc2ccccc21,Potency,[1],inactive
COc1cc2ncnc(Nc3cccc(O)c3)c2cc1OC,Potency,[1],inactive
same,Potency,[2],inactive
C=C1[C@H](OC(C)=O)[C@H]2[C@@H](OC(C)=O)[C@](C)(OC(C)=O)C[C@]2(OC(C)=O)C(=O)[C@H](C)/C=C/C(C)(C)C(=O)[C@H](OC(=O)C(C)C)[C@H]1OC(C)=O,Potency,[1],inactive
OC[C@H]1O[C@@H](Oc2ccccc2)[C@H](O)[C@@H](O)[C@@H]1O,Potency,[1],inactive
same,Potency,[2],inactive
C[C@@H]1CC[C@]2(C(=O)O[C@@H]3O[C@H](CO)[C@@H](O)[C@H](O)[C@H]3O)CC[C@]3(C)C(=CCC4[C@@]5(C)C[C@@H](O)[C@H](O)[C@@](C)(C(=O)O[C@H]6[C@H](O)C[C@@]7(C)C(CC[C@]8(C)C7CC=C7[C@H]9[C@](C(=O)O[C@@H]%10O[C@H](CO)[C@@H](O)[C@H](O)[C@H]%10O)(CC[C@@H](C)[C@@]9(C)O)CC[C@]78C)[C@@]6(CO)C(=O)O)C5CC[C@]43C)[C@@H]2[C@]1(C)O (stereo partly drawn),outcome,[1],inactive [at 9.29 µM]
same,"activity change, negative = cytotoxicity",[2],1.31% [at 9.29 µM]
CCNC(=O)Nc1ccc(-c2nc3c(c(N4CCOC[C@@H]4C)n2)CCN(c2ncccn2)C3)cc1,Potency,[1],0.058 µM (active)
same,Potency,[2],0.259 µM (active)
CC1(C)CC[C@]2(C(=O)O[C@@H]3O[C@H](CO)[C@@H](O)[C@H](O)[C@H]3O)CC[C@]3(C)C(=CCC4[C@@]5(C)C[C@@H](O)[C@H](O)[C@@](C)(CO)C5CC[C@]43C)C2[C@@H]1O (stereo partly drawn),Potency,[1],inactive
same,Potency,[2],inactive
O=C(Nc1c(-c2cccs2)nc2ccccn12)c1ccc(Cl)cc1,Potency,[1],inactive
same,Potency,[2],inactive
CN[C@H](CC(C)C)C(=O)N[C@H]1C(=O)N[C@@H](CC(N)=O)C(=O)N[C@H]2C(=O)N[C@H]3C(=O)N[C@H](C(=O)N[C@H](C(=O)O)c4cc(O)cc(O)c4-c4cc3ccc4O)[C@H](O[C@H]3C[C@](C)(N)[C@@H](O)[C@H](C)O3)c3ccc(c(Cl)c3)Oc3cc2cc(c3O[C@@H]2O[C@H](CO)[C@@H](O)[C@H](O)[C@H]2O[C@H]2C[C@](C)(NCc3ccc(-c4ccc(Cl)cc4)cc3)[C@@H](O)[C@H](C)O2)Oc2ccc(cc2Cl)[C@H]1O,Potency,[1],inactive
same,Potency,[2],inactive
CCC(O)(C(=O)OCc1ccccc1NC(=O)CCC(=O)O)C(C)O (stereo not drawn),Potency,[1],inactive
same,Potency,[2],inactive
O=C(O)[C@@H]1C[C@H]2C[C@@H](CCc3nn[nH]n3)CC[C@H]2CN1,Potency,[1],inactive
same,Potency,[2],inactive
Nc1nccn2c(C3CCC(C(=O)O)CC3)nc(-c3cc4cccc(Cl)c4[nH]3)c12 (stereo not drawn),Potency,[1],1.64 µM (active)
same,Potency,[2],1.46 µM (active)
O=C(O)[C@H](Cc1ccc(Nc2nccc3ccncc23)cc1)NC1=C(Br)C(=O)C12CCCCC2,Potency,[1],inactive
same,Potency,[2],inactive
CCC(O)C(C)C1CCC(C(C)C(=O)O)O1 (stereo not drawn),Potency,[1],inactive
same,Potency,[2],inactive
C=CC(C)(C)C12C=C(OC)C(=O)N3C(C(C)C)C(=O)NC31N(OC)c1ccccc12 (stereo not drawn),Potency,[1],inactive
same,Potency,[2],inactive
C[C@@H]1O[C@@H](O[C@H]2[C@@H](OC(=O)[C@]34CCC(C)(C)CC3C3=CCC5[C@@]6(C)C[C@H](O)[C@H](O[C@@H]7O[C@H](C(=O)O)[C@@H](O)[C@H](O)[C@H]7O)[C@@](C)(C(=O)O)C6CC[C@@]5(C)[C@]3(C)CC4)OC[C@H](O)[C@@H]2O)[C@H](O)[C@H](O)[C@H]1O[C@@H]1OC[C@@H](O)[C@H](O)[C@H]1O (stereo partly drawn),outcome,[1],inactive [at 9.29 µM]
same,"activity change, negative = cytotoxicity",[2],1.24% [at 9.29 µM]
C/C1=C\CCC(C)CCO[C@@H]2O[C@H](CO[C@@H]3OC[C@H](O)[C@H](O)[C@H]3OC1=O)[C@@H](O)[C@H](O)[C@H]2O (stereo partly drawn),Potency,[1],inactive
same,Potency,[2],inactive
Cn1c(=O)n(-c2ccc(C(C)(C)C#N)cc2)c2c3cc(C#Cc4cccnc4)ccc3ncc21,Potency,[1],0.126 µM (active)
same,Potency,[2],0.0893 µM (active)
CC(=O)c1ccc2c(c1)C(O)C(C(C)(C)O)O2 (stereo not drawn),Potency,[1],inactive
same,Potency,[2],inactive
O=C1NC2CCc3nc4ccccc4c(=O)n3C2=Nc2ccccc21 (stereo not drawn),Potency,[1],inactive
same,Potency,[2],inactive
CC(=O)c1c(O)cc(O[C@@H]2O[C@H](CO)[C@@H](O)[C@H](O)[C@H]2O)cc1O,Potency,[1],inactive
same,Potency,[2],inactive
CC1=C(C)C(=O)OC(C(C)C2CCC3C4C5OC5C5(O)CC(OC6OC(CO)C(OC7OC(C)C(O)C(O)C7O)C(O)C6O)CC(O)C5(C)C4CCC23C)C1 (stereo not drawn),Potency,[1],inactive
same,Potency,[2],inactive
